esBAF inh = SWI/SNF esBAF complex inhibition; reporter increase, % at 12.5 µM; mouse ES cells, Bmi1-luciferase knock-in reporter, 24 h; 100% = twice the neutral-well signal; hit rate 2% among 350,000; in the data active = activation above about 40%; inconclusive = no clear call, values can overlap the other calls;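 note: 0% = median of the plate's neutral control wells and 100% = double that signal; a rise in the Bmi1 reporter signal indicates esBAF inhibition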
HSF1 inh = HSF1 inhibition; activity change, negative = inhibition, % at 7.5 µM (by protocol); AID 2098; NIH3T3-HGL HSE-luciferase, MG132-induced, luminescence 8 h; stronger effect = lower value; hit rate 0.77% among 300,000;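 active = more than half of replicate wells show activity change below -50%, luminescence cut by over half; inconclusive = some wells, but at most half, below -50%; inactive = no replicate well below -50%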;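 note: luciferase reports HSF-1 transcriptional activity via heat shock element; 0% = median of DMSO wells and -100% = zero luminescence signal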
MITF TRPM1 HTS = activators of MITF-driven TRPM1 promoter activity in SK-MEL-5 cells; SK-MEL-5 TRPM1-promoter luciferase, 24 h; % of positive control, neutral wells = 0; activation, % at 12.5 µM; hit rate 0.75% among 300,000;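 active = mean activation of at least 80% with every replicate also reaching 80%; inconclusive = mean reaches 80% but some replicate falls short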;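 note: 0% = neutral control wells and 100% = parthenolide positive control wells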
HSF1 activator = increases HSF-1 driven luciferase reporter signal; NIH3T3-HGL HSF-1 luciferase reporter, MG132, 8 h; 100% = twice DMSO control signal; activation, % at 9 µM; hit rate 1.7% among 300,000; AID 504408;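 active = mean replicate activation of at least 50% with a set share of replicates each reaching 50%; inconclusive = only one of those two conditions met; inactive = mean below 50% and too few replicates reaching it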;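 note: 0% = median of the neutral control wells and 100% = twice that signal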
Wnt bcat act = activates Wnt/beta-catenin signaling in a reporter cell assay. activator, plate reader. activation, % at 9.35 µM. hit rate 1.2% among 300,000; in the data active = activation above about 30%, passing the limit was not always enough; inconclusive = no clear call, values can overlap the other calls;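 note: 0% = neutral control wells and 100% = positive control wells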
* marks the source's active call; other numbers are inactive results; ? = inconclusive; . = no result given. Shown are actives, neighbours in structure and some others; about 3.9% of the full set was active somewhere.

SMILES	esBAF inh	HSF1 inh	MITF TRPM1 HTS	HSF1 activator	Wnt bcat act
O=C1/C(=C/c2ccncc2)SC(=S)N1N1CCOCC1	.	-6	.	4	3
C[C@@H](NC(=O)C[C@@H]1CC[C@H](NC(=O)C2CC2)[C@H](CO)O1)c1ccccc1	4	.	.	.	.
COc1cc2sc3ccc(-c4ccc5[nH]ccc5c4)cc3c(=O)c2cc1OC	51*	1	130*	0	12
Oc1ccc(Nc2nc(-c3ccc4ccccc4c3)cs2)cc1	.	-7	-6	-2	.
COc1ccc(OC)c(N/C=C/C(=O)c2ccccc2)c1	-80	-43	.	-54	-3
COc1cccc(NC(=O)N[C@@H]2CC[C@H](CC(=O)Nc3ccc(-c4ccccc4)cc3)O[C@H]2CO)c1	10	.	.	.	.
O=C(N/N=C/c1ccc(OC(=O)c2ccccc2)cc1)c1cccc(O)c1	.	-3	16	5	47*
CSc1cccc(NC(=S)N2CCC(N(C)C3CCCC3)CC2)c1	4	-73*	5	-79	-2
COc1nc(-c2ccccc2)c2cc(Br)ccc2n1	.	-68*	.	-75	0
C#CC(=O)N(c1cc(OC)ccc1OC)C(C(=O)NC1CCCC1)c1cccs1 (centres undefined)	-50	-90*	-104	-91	.
Cc1cccc(NC(=O)C(=O)NCC2CCCN2S(=O)(=O)c2cccs2)c1 (centres undefined)	42*	.	.	.	3
Cc1ccc(S(=O)(=O)N(C)C[C@@H]2Oc3ccc(NC(=O)C4CCCCC4)cc3CC(=O)N([C@H](C)CO)C[C@@H]2C)cc1	-2	.	.	.	.
C[C@H]1CN([C@@H](C)CO)C(=O)c2cc(C#CC3CCCCC3)cnc2O[C@@H]1CN(C)C(=O)NC1CCCC1	0	.	.	.	.
O=C1CCC2CN3CCc4c([nH]c5ccccc45)C3CC2C1 (centres undefined)	-2	.	.	.	-3
CC(C)(c1ccccc1)c1ccc(OCCCN2CCNCC2)cc1	.	21	-26	56*	-3
O=C(COc1ccc(Cl)cc1[N+](=O)[O-])N1CCCCCC1	-1	1	2	-19	-1
COc1ccc(-c2[nH]ncc2CN2CCN(C3CCCCC3)C(=O)C2)cc1F	0	21	1	56*	-1
O=C(CCN1C(=O)/C(=C/c2ccc(Cl)cc2)SC1=S)NCCCn1ccnc1	4	2	8	-3	-2
C(=N\NC1=Nc2cccc3cccc1c23)/c1ccccn1	.	-71*	4	-73	-6
COc1ccc(-c2nc(-c3cccnc3)no2)cc1	.	13	.	44	53*
Cc1ccc(SCCNC(=O)CN(c2ccc3c(c2)OCO3)S(C)(=O)=O)cc1	0	-10	-1	3	.
CCN1[C@H](C(=O)N(C)C)[C@@H](CO)[C@@H]2Cn3c(ccc(C4=CCCCC4)c3=O)[C@@H]21	-1	.	.	.	.
Cc1ccc(-c2ccc3c(c2)O[C@H](CN(C)Cc2ccccn2)[C@H](C)CN([C@H](C)CO)S3(=O)=O)cc1	5	.	.	.	.
Cc1noc(C)c1NC(=O)NCC[C@@H]1CC[C@H](NC(=O)c2ccc(F)cc2)[C@@H](CO)O1	1	.	.	.	.
CC(C)N(CCO)C(=O)CCc1nnc(CCCc2ccccc2)o1	.	9	-1	16	22
SMILES	esBAF inh	HSF1 inh	MITF TRPM1 HTS	HSF1 activator	Wnt bcat act
CO[C@H]1CN(C)C(=O)c2cc(NC(=O)c3ccccc3)ccc2OC[C@H](C)N(C(=O)CN(C)C)C[C@H]1C	4	.	.	.	.
Clc1cccc(CNc2ccn3nc(-c4cccc(Cl)c4)cc3n2)c1	58*	.	.	.	-3
Clc1cccc(Cc2c(-c3ccco3)nc3c4ccccc4ccn23)c1	.	.	.	.	-25
O=C(N/N=C/c1ccc[nH]1)c1cc2ccccc2cc1O	53*	-4	32	4	8
CN(C)S(=O)(=O)Oc1cccc(C(=O)Nc2ccc(Cl)cc2)c1	19	11	5	34	-4
O=Cc1ccc(-c2nc3ccccc3s2)o1	14	36	21	63*	12
CO[C@H]1CN(C)C(=O)c2ccc(NC(=O)Nc3cccc(F)c3)cc2OC[C@@H](C)N(C(C)=O)C[C@@H]1C	1	.	.	.	.
CNC(=O)COc1ccc(Cl)c2cccnc12	-8	1	-7	-9	-1
Cc1ccc(NC(=O)c2cnc(N3CCN(c4ccccn4)CC3)c3ccccc23)c(Br)c1	.	-63*	-37	-66	-39
C[C@@H]1CN([C@@H](C)CO)C(=O)Cc2cc(NC(=O)NC3CCCCC3)ccc2O[C@@H]1CN(C)Cc1ccc(C(F)(F)F)cc1	-5	.	.	.	.
COC(=O)c1ccc(COC(=O)c2ccc(C)c(S(=O)(=O)N3CCCCC3)c2)cc1	43*	.	96*	.	9
CCc1ccc(Nc2ncccc2C#N)cc1	28	1	51	15	.
COCCNc1nc(-c2cc3ccccc3o2)cs1	.	14	33	56*	.
CC(C)c1ccc(NC(=O)c2n[nH]c(=O)c3ccccc23)cc1	60*	.	39	.	9
CC=Cc1ccc2n(c1=O)C[C@@H]1[C@@H](CO)[C@H](C(=O)NCCc3cn(C)cn3)[C@H]2N1C(=O)C1CCCC1 (mixture of isomers)	4	.	.	.	.
COc1ccccc1CC(=O)Nc1ccc2c(c1)OC1(CCCC1)O2	52*	.	53	.	-4
CC1Cc2ccccc2N1C(=O)CSc1ccccc1 (centres undefined)	18	29	5	26	5
O=C(c1ccco1)N(Cc1cc2ccccc2[nH]c1=O)C1CCCCC1	.	-82*	1	-85	.
CO[C@@H]1CN(C)C(=O)c2ccc(NS(=O)(=O)c3ccccc3C)cc2OC[C@@H](C)N(C)C[C@H]1C	7	.	.	.	.
CC(C)c1ccc(N(C(=O)c2csnn2)C(C(=O)NC2CCCC2)c2ccncc2)cc1 (centres undefined)	36	21	30	53*	2
CCc1cc2c(=O)n(C(C)C(=O)OC3CCCCC3)cnc2s1 (centres undefined)	?	32	100*	66*	2
COc1ccc(NC(=S)Nc2ccc(N)c([N+](=O)[O-])c2)cc1	47*	3	19	9	45*
CCOC(=O)c1ccccc1NC(=O)/C=C/C(=O)O	.	8	1	1	-2
CN(C)CC(=O)Nc1ccc2c(c1)[C@@H]1C[C@@H](CC(=O)NCc3cccnc3)O[C@H](CO)[C@@H]1O2	4	.	.	.	.
Clc1ccccc1-c1cc2nc(NCc3ccco3)ccn2n1	72*	.	.	.	3
CCCCCc1ccc2cc(C#N)ccc2n1	48*	.	.	.	1
Fc1ccc(C2c3[nH]c4ccccc4c3CCN2Cc2ccoc2)cc1 (centres undefined)	.	3	-20	4	-5
Cc1ccccc1Oc1nc2c(C)cccn2c(=O)c1/C=C(\C#N)C(=O)Nc1c(C)n(C)n(-c2ccccc2)c1=O	.	105	-43	137*	-3
CCOP(=O)(OCC)c1nc(-c2cccc3ccccc23)oc1N1CCOCC1	.	22	18	74*	-1
Cc1ccc(NC(=O)COc2ccccc2C=O)cc1Cl	47*	44	54	80*	0
